Assay outcomes deposited in PubChem by Broad Institute.
Wnt bcat act: activators of Wnt/beta-catenin signaling; Wnt/beta-catenin reporter cell assay, activator, plate reader; activation, % at 9.35 µM; 300,000 compounds, 1.2% hits; in the data active = activation above about 30%, passing the limit was not always enough; inconclusive = no clear call, values can overlap the other calls;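 also: 0% = neutral control wells and 100% = positive control wells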
Rtt109 HAT inh: inhibitors of Candida albicans Rtt109/Vps75 histone acetyltransferase | Q5AAJ8 | inhibition, % at 34.9 µM | 330,000 compounds, 0.16% hits | purified Rtt109/Vps75, ThioGlo CoA-SH fluorescence, 4 h;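 active = inhibition of at least 50% in every replicate; inconclusive = best replicate reaches 50% inhibition but some replicates fall short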
Target sequence (Q5AAJ8 whole entry, looked up): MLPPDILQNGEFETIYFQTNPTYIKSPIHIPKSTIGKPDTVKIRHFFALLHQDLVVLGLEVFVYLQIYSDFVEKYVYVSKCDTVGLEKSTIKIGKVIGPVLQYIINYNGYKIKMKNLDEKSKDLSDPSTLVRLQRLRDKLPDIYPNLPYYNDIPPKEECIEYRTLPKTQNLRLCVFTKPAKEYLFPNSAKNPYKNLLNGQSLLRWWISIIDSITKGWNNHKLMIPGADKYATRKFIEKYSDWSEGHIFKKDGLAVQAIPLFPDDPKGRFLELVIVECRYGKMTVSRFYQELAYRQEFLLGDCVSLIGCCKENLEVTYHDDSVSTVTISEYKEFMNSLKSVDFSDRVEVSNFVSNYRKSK
MITF TRPM1 HTS: increases MITF-driven TRPM1 promoter luciferase signal; activation, % at 12.5 µM; SK-MEL-5 TRPM1-promoter luciferase, 24 h; % of positive control, neutral wells = 0; 300,000 compounds, 0.75% hits;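 active = mean activation of at least 80% with every replicate also reaching 80%; inconclusive = mean reaches 80% but some replicate falls short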;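 also: 0% = neutral control wells and 100% = parthenolide positive control wells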
Statin myotox sup: protects C2C12 myotubes from simvastatin toxicity; ATP luminescence, 48 h; scaled: DMSO 0, geranylgeraniol control 100; rescue of ATP level, % at 7.49 µM; 330,000 compounds, 0.78% hits; AID 602340;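 active = mean ATP rescue above about 67%, or every replicate alone reaching that limit, limit read from the data, passing the limit was not always enough; inconclusive = no clear call, values can overlap the other calls; inactive = mean under the limit and some replicate under it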;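 also: myotubes were challenged with 10 µM simvastatin during compound exposure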
esBAF inh: SWI/SNF esBAF complex inhibition. mouse ES cells, Bmi1-luciferase knock-in reporter, 24 h; 100% = twice the neutral-well signal. reporter increase, % at 12.5 µM. 350,000 compounds, 2% hits. AID 602393; in the data active = activation above about 40%; inconclusive = no clear call, values can overlap the other calls;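 also: 0% = median of the plate's neutral control wells and 100% = double that signal; a rise in the Bmi1 reporter signal indicates esBAF inhibition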
An asterisk follows results filed as active; ? = inconclusive; / = no result given. Sampled rows, rich in hits. Any-hit rate of the full collection: about 3.1%.

SMILES	Wnt bcat act	Rtt109 HAT inh	MITF TRPM1 HTS	Statin myotox sup	esBAF inh
Cc1ccc(/C=C/C(=O)Nc2nccs2)o1	-2.6	42.8	29.9	5.8	59.9*
CC(C)C(OC(=O)CCC(=O)Nc1nccs1)C(=O)NC1CCCCC1 (configuration not stated)	-1.5	10.5	0.2	99.4*	-5.2
COc1ccc(NC(=O)N(C)C[C@@H]2Oc3ccc(NC(=O)C4CC4)cc3C(=O)N([C@@H](C)CO)C[C@H]2C)cc1	/	/	/	10.1	-0.7
COCC(=O)Nc1ccc2c(c1)OC[C@@H](C)N(C(=O)c1ccccc1)C[C@H](C)[C@@H](OC)CN(C)C2=O	/	/	/	-8.2	-4.1
CCOc1ccc(N/C(C)=C/C(=O)c2ccc3c(c2)OCCO3)cc1	46.5*	-4.2	60.9	/	/
C[C@@H]1CCCCO[C@H](CN(C)C(=O)Nc2ccc(F)cc2)[C@@H](C)CN([C@@H](C)CO)C(=O)c2cc(NC(=O)NC3CCCCC3)ccc2O1	/	/	/	/	2.9
CCC(C)c1ccccc1OCCCNC1CCCC1 (configuration not stated)	-1.7	0.7	-15.6	0.7	-4.4
O=c1cc(COc2ccc(Cl)c(Cl)c2)nc2sccn12	?	-6.9	73.6	4.1	45.4*
O=C(COc1ccc(Br)cc1Cl)NC(=S)Nc1ccccn1	23.5	16.4	76.6	1.3	49.6*
S=C(NCCc1cccc(Cl)c1)NC1CCCCC1	21.6	-5.4	46.3	-9.8	65.8*
CCOC(=O)c1cnc(SCc2ccccc2)nc1N	/	/	107.2*	-15.4	78.8*
Cc1noc(C)c1NC(=O)N(C)C[C@H]1Oc2ccc(NC(=O)Cc3ccccc3)cc2CC(=O)N([C@H](C)CO)C[C@@H]1C	/	/	/	1.0	-1.8
COc1cccc(NC(=O)Nc2ccc3c(c2)C(=O)N(C)C[C@H](OC)[C@@H](C)CN(C)[C@@H](C)CO3)c1	/	/	/	-8.1	1.2
COc1cc(NC(=O)c2ccc3c(c2)OCO3)c2ncccc2c1	/	19.4	15.3	-5.2	?
C[C@@H]1CN([C@H](C)CO)S(=O)(=O)c2ccc(-c3ccncc3)cc2O[C@H]1CN(C)C(=O)c1ccc2c(c1)OCO2	/	/	/	-15.1	0.9
CCn1c(O)c(/C=C2\C=Nc3ccccc32)sc1=O	39.0*	2.5	58.3	/	76.6*
O=C(c1nnsc1S(=O)c1ccc(Cl)cc1)N1CCOCC1 (configuration not stated)	-7.5	136.1*	-87.6	-79.6	-86.8
COc1ccc(CN(C)C[C@H]2OCCCC[C@@H](C)Oc3ccc(NC(=O)Nc4ccccc4)cc3C(=O)N([C@H](C)CO)C[C@H]2C)cc1	/	/	/	/	3.7
COc1cc(NC(=O)c2cccs2)ccc1NC(=O)c1ccco1	58.5*	-6.0	92.5*	-20.3	91.9*
CN=Cc1cc(-c2ccccc2)sc1O	26.2	-1.2	69.3	7.3	64.4*
C[C@H]1CCCCO[C@@H](CN(C)Cc2ccc(C(=O)O)cc2)[C@@H](C)CN([C@@H](C)CO)C(=O)c2cc(NC(=O)Nc3ccc(C(F)(F)F)cc3)ccc2O1	/	/	/	/	0.7
O=C(Nc1ccccc1)c1nc[nH]c1C(=O)NCCCCNC(=O)c1[nH]cnc1C(=O)Nc1ccccc1	-5.1	-12.0	-5.6	-56.6	3.5
Cn1cnc(S(=O)(=O)N2CCCCC2c2cc(C(=O)Nc3ccc(F)c(Cl)c3)no2)c1 (configuration not stated)	2.5	/	/	5.4	44.7*
Clc1ccc(-c2ncc3ccccn23)cc1	7.8	-4.1	57.0	/	/
COc1cc(O)sc1C=Nc1ccc(Cl)cc1	14.5	28.5	6.2	2.8	54.7*
SMILES	Wnt bcat act	Rtt109 HAT inh	MITF TRPM1 HTS	Statin myotox sup	esBAF inh
CC(=O)Nc1c(Cl)c2c(c(Cl)c1Br)-c1ccc(Cl)cc1C2	-3.6	0.3	-6.6	0.3	0.4
CC(=O)n1cc([C@@H]2C=C(C(=O)N3CCN(Cc4ccccc4)CC3)O[C@H](OCc3ccc(CO)cc3)C2)c2ccccc21	-3.4	0.3	-9.2	86.3*	3.1
Cc1cc(C)n2nc(-c3ccc(Cl)cc3)cc2n1	34.1*	3.6	23.5	9.7	19.9
COc1ccc(/C=C/C(=O)Nc2ccccc2)cc1OC	9.5	-7.0	90.2*	/	/
O=C(NCCSc1ccccc1)c1ccccc1Cl	-3.7	-1.2	56.0	/	/
Clc1ccccc1-c1nc(-c2ccccc2)n[nH]1	63.6*	-9.6	48.7	9.9	36.6
O=C(C[C@H]1CC[C@@H]2[C@H](COC[C@@H](O)CN2C(=O)Nc2ccc(Cl)c(Cl)c2)O1)NCc1ccncc1	/	/	/	-18.3	-2.5
CCOC(=O)c1cnc(SCC(=O)OC)nc1N	-1.3	-3.7	/	/	/
COc1ccc(Nc2nc3ccc(OC)cc3s2)cc1	28.3	6.3	90.6*	/	/
O=C(CSc1nnc(Cc2cccs2)n1C1CCCCC1)N1CCN(C(=O)c2ccco2)CC1	-3.4	50.8*	-24.5	-16.0	7.8
CC(C)c1cc(C(=O)Nc2cc(Br)ccc2O)no1	14.9	-10.9	39.8	-3.1	78.0*
COc1ccc(N(C)C(=O)CCC(=O)Nc2ccc3nc(N4CCOCC4)cc(C)c3c2)c(OC)c1	/	-5.6	-8.3	-2.2	-2.3
CC1CCCCC12NC(=O)N(CC(=O)NCc1cccs1)C2=O (configuration not stated)	-2.4	/	/	11.1	2.9
O=[N+]([O-])c1ccc(CSc2nc3ccccc3[nH]2)cc1	21.3	2.6	?	-4.0	72.4*
C[C@H]1CN([C@@H](C)CO)S(=O)(=O)c2ccc(C#Cc3ccc(F)cc3)cc2O[C@@H]1CN(C)S(=O)(=O)c1cn(C)cn1	/	/	/	74.0*	12.7
CC1CCc2c(C(=O)Nc3nccs3)csc2C1 (configuration not stated)	21.2	10.6	74.8	/	57.7*
O=C(Nc1ccccc1)c1cccc2c(-c3cccnc3)coc12	-1.2	/	/	-1.9	55.3*
COc1ccc(N/C=C/C(=O)c2ccc(OC)c(OC)c2)cc1	21.0	-5.8	15.2	17.3	25.0
CCOC(=O)c1ccc(Oc2nc(OC)nc(N(C)C)n2)cc1	0.3	17.9	/	6.1	-2.7
O=C(Nc1ccccn1)c1ccc(Cl)c(S(=O)(=O)N2CCCCCC2)c1	-3.3	3.3	68.5	-31.9	83.4*
C=CCNC(=O)c1ccc(-c2cccc([N+](=O)[O-])c2)o1	9.0	6.1	51.7	/	45.6*
Cc1cc(C)cc(Oc2coc3c(CN(C)C)c(O)ccc3c2=O)c1	0.7	-7.9	4.5	0.1	-6.5
CN1CCN(C(=O)C[C@H]2C[C@@H]3c4cc(NC(=O)C5CCC5)ccc4O[C@@H]3[C@@H](CO)O2)CC1	/	/	/	6.4	1.5
COc1ccc(C(=O)N/C(=C/c2cccs2)c2nc3ccccc3[nH]2)cc1OC	/	5.8	7.4	/	/
O=S(=O)(NC1=NCCCCC1)c1ccc2sc(NS(=O)(=O)c3ccc4ccccc4c3)nc2c1	9.3	8.9	10.0	42.8	3.1
CS(=O)(=O)Nc1ccc2c(c1)[C@H]1C[C@H](CC(=O)NCc3ccccn3)O[C@H](CO)[C@H]1O2	/	/	/	-1.6	-5.4
